# Compounds without any hit were thinned out: in the full panel of roughly 83,000, 20% have a hit.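 Each cell line was grown in a 96-well plate and treated with one concentration of compound for 48 hours. Values below 10 were considered active.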 A number with no mark means an inactive call. Activity calls are given as the source filed them.
# System: SW-620 colon
# Assay: NCI-60 one-dose screen, 48 h (100 = growth as untreated, 0 = no growth, -100 = all killed)
# Details: 10 µM unless noted
row,SMILES,growth
1,COc1ccc(/C=N\Nc2nc(SCCC(C)C)nc(-c3ccc(OC)cc3)c2C#N)cc1,49.6%
2,COC1/C=C/OC2(C)Oc3c(C)c(O)c4c(O)c(c(/C=N/Nc5ccc([N+](=O)[O-])cc5[N+](=O)[O-])c(O)c4c3C2=O)NC(=O)C(C)=C/C=C/C(C)C(O)C(C)C(O)C(C)C(OC(C)=O)C1C (stereo unspecified),-41.2% (active)
3,COc1cc(OC)c(NC(=O)c2cc3ccccc3cc2O)cc1Cl,21.9%
4,CC(C)(C)[Si](C)(C)OC1[C@@H](CNC(=O)NC(=O)NC(N)=O)O[C@@H](n2cnc3c(NC(=O)Nc4ccccc4)ncnc32)[C@H]1O[Si](C)(C)C(C)(C)C (stereo partly specified),55.9%
5,COc1ccc(C/C(C)=C(\c2ccc(Cl)cc2)c2ccc(OCCN3CCCCC3)cc2)cc1,88.4%
6,Cc1ccc(C(=O)c2ccc(CC(=O)N/N=C/c3ccccc3O)n2C)cc1,89.6%
7,CCO/C=N/C1=C(C#N)C(c2ccc(Cl)cc2)c2sc3c(F)cccc3c2O1 (stereo unspecified),35.5%
8,CCCCNC(=O)Oc1ccc(/C(=C(/C)Cc2ccc(OC)cc2)c2ccc(OCCN(CC)CC)cc2)cc1,93.3%
9,COc1cc2oc(-c3cccc(NC(=O)c4ccccc4)c3)cc(=O)c2c(OC)c1OC,91.5%

# System: MCF7 breast
# Assay: as above
# Details: 10 µM unless noted
row,SMILES,growth
1,CN1C(=O)/C(=C\c2nc([P+](c3ccccc3)(c3ccccc3)c3ccccc3)c(N3CCOCC3)o2)SC1=S,85.8%
2,COc1ccc(C(=O)c2cc3c(N)c(C(=O)Nc4ccc(C)cc4)sc3nc2C)cc1,18.8%
3,COc1cc2nc3cc([N+](=O)[O-])ccc3c(NCCNCC(C)O)c2cc1OC (stereo unspecified),-13.3% (active)
4,Cc1sc2nc(NCCc3c[nH]c4ccc(Cl)cc34)[nH]c(=O)c2c1C,32.2%
5,CNC(=O)c1[nH]cc(-c2ccc(OC)cc2)c1-c1cc(OC)c2c(c1OC)OCO2,97.5%
6,C=CCc1c(O)c(C(=O)/C=C/c2ccccc2)c(OC)c2ccoc12,16.1%
7,COc1ccc(-c2cc(-c3ccc(Cl)cc3)c(C#N)c(=O)n2Cc2ccc(C(=O)Nc3ccccc3N)cc2)cc1,40.1%
8,COc1ccc(/C=C/C(=O)c2cccc(OCCCCOc3cccc(C(=O)/C=C/c4ccc(OC)c(OC)c4)c3)c2)cc1OC,44.3%
9,CCOC(=O)c1ccc(NC(=O)c2nc(-c3cc(OC)c(OC)c(OC)c3)n(-c3ccc(Cl)cc3)n2)cc1,86.7%
10,Cc1ccc(CNc2ccc3nc(CCC4CCCCC4)[nH]c3c2)cc1,22.1%
11,CC(=O)c1c(C)nc(SCC(=O)Nc2cccc(O)c2)n1-c1ccc(Cl)cc1,91.1%
12,Cc1ccc2c(c1)=C/C(=C\c1cc(-c3ccccc3)oc1O)C(=O)N=2,89.2%
13,O=C(CSc1nnc(-c2cnccn2)n1-c1ccccc1)c1ccc(Cl)cc1,94.1%
14,CCC(=C(c1ccc(OCCN2CCCCC2)cc1)c1ccc(OCCN2CCCCC2)cc1)c1ccc(Cl)cc1,-79.9% (active)
15,O=C(Nc1ccc(Oc2cccc(Cl)c2)c(Cl)c1)c1cnccn1,20.3%
16,CCCNc1nc2ccccc2c2c1S(=O)(=O)c1ccc(Cl)cc1C2=O,8.27% (active)
17,C=CCOC(=O)Nc1cccn([C@H](Cc2ccccc2)C(=O)NCCC(C)C)c1=O,92.8%
18,N#Cc1c(-c2ccc(Cl)cc2)nc(NN2C(=O)c3ccccc3C2=O)nc1N1CCOCC1,101%
19,N#Cc1nc(-c2ccc(F)cc2)oc1S(=O)(=O)N1CCCCC1,56%

row,SMILES,growth
1,COc1ccc2cc1Oc1ccc(cc1)C[C@H]1c3c(cc4c(c3Oc3cc5c(cc3OC)CCN(C)[C@@H]5C2)OCO4)CCN1C,34.6%
2,C=C1C(=O)O[C@H]2[C@H]1CC/C(COC(=O)/C=C\C(=O)NCc1ccc(Cn3c(=O)sn(CCI)c3=O)cc1)=C\CC[C@@]1(C)O[C@@H]21,24.8%
3,CCOC(=O)c1c(NC(=O)c2ccc(Cl)cc2)sc2c(CN(C)C)c(O)ccc12,66.6%
4,CSc1nc(N)c(NS(=O)(=O)c2ccc(C(C)=O)cc2)c(=O)[nH]1,85.9%
5,Cc1nc2sc(C(=O)Nc3cccc4ccccc34)c(N)c2cc1C(O)c1ccccc1 (stereo unspecified),12.4%
6,COc1ccc(C(=O)N2c3ccccc3Sc3ccccc32)c(OC)c1,19.9%
7,Cc1nc2sc(C(=O)Nc3ccc(Br)cc3)c(N)c2cc1C(O)c1ccccc1 (stereo unspecified),33.8%
8,CNc1nnc2n(-c3ccccc3)c(=O)c3cnn(-c4ccccc4)c3n12,86.7%
9,[O-]/[N+](=C\c1ccc(-n2cc(Cc3ccccc3Cc3cn(-c4ccc(/C=[N+](/[O-])c5ccccc5)cc4)nn3)nn2)cc1)c1ccccc1,90.6%
10,COc1ccc(/C=N\Nc2nc(SCCC(C)C)nc(-c3ccc(OC)cc3)c2C#N)cc1,63.5%
11,COC1/C=C/OC2(C)Oc3c(C)c(O)c4c(O)c(c(/C=N/Nc5ccc([N+](=O)[O-])cc5[N+](=O)[O-])c(O)c4c3C2=O)NC(=O)C(C)=C/C=C/C(C)C(O)C(C)C(O)C(C)C(OC(C)=O)C1C (stereo unspecified),36.6%
12,COc1cc(OC)c(NC(=O)c2cc3ccccc3cc2O)cc1Cl,76.1%
13,CC(C)(C)[Si](C)(C)OC1[C@@H](CNC(=O)NC(=O)NC(N)=O)O[C@@H](n2cnc3c(NC(=O)Nc4ccccc4)ncnc32)[C@H]1O[Si](C)(C)C(C)(C)C (stereo partly specified),57.9%
14,COc1ccc(C/C(C)=C(\c2ccc(Cl)cc2)c2ccc(OCCN3CCCCC3)cc2)cc1,81.7%
15,Cc1ccc(C(=O)c2ccc(CC(=O)N/N=C/c3ccccc3O)n2C)cc1,81.5%
16,CCO/C=N/C1=C(C#N)C(c2ccc(Cl)cc2)c2sc3c(F)cccc3c2O1 (stereo unspecified),26%
17,CCCCNC(=O)Oc1ccc(/C(=C(/C)Cc2ccc(OC)cc2)c2ccc(OCCN(CC)CC)cc2)cc1,28.5%
18,COc1cc2oc(-c3cccc(NC(=O)c4ccccc4)c3)cc(=O)c2c(OC)c1OC,77.3%

# Source: PubChem BioAssay (NCI)
